These results are taken from PubChem BioAssay (NCATS).

Assay [1] deals with Tyrosine-protein kinase Yes (Homo sapiens) (UniProt P07947). Nature of the assay: qHTS for small molecule inhibitors of Yes1 kinase: Primary Screen (AID 686947). Further: nearly all actives have a fitted effect of over 60% in size. Further: potency means the concentration at half of the fitted maximal effect. The procedure, abridged:
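ADP-Glo luminescence readout; final 4 nM Yes1, 0.1 mM ATP, 0.3 mg/mL poly(E4Y), Tris pH 7.5, MgCl2, DTT, Brij-35. 20 min compound preincubation, 60 min reaction at RT. Normalized to DMSO wells with and without enzyme.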

Assay [2] is described as follows: qHTS for small molecule inhibitors of Yes1 kinase: Counter Assay (AID 686950).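 Further: no kinase present so only ADP-Glo detection of a fixed ADP amount is tested; luminescence from ADP-Glo reporting ADP in a fixed ATP and ADP mixture; series mostly up to about 77 µM.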 An outline of the steps: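 Enzyme-free detection counter-screen: compounds preincubated 20 min in buffer, then 0.08 mM ATP plus 0.02 mM ADP added for 60 min at room temperature; ADP-Glo luminescence. Buffer 50 mM Tris pH 7.5, 10 mM MgCl2, 150 mM NaCl; normalized to ATP+ADP and ATP-only controls.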
(qHTS replaces the single test concentration by a dilution series.)

Assay [3] in a line: qHTS assay for environmental chemicals that activate the Aryl hydrocarbon Receptor (AhR) signaling pathway (AID 651777). Further: nearly all actives have a fitted effect of over 15% in size. The settings on record: 1A2-DRE human hepatoma cells, luciferase, 24 h; activation: active compounds read high. The procedure, abridged:
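AhR activation is scored as a rise in luciferase from a stable DRE–CYP1A2 promoter construct in human hepatoma cells. Treatment lasts 24 hr at 37 C; detection uses One-Glo after 30 min at room temperature.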

Assay [4] addresses Peroxisome proliferator-activated receptor alpha (Homo sapiens) (UniProt Q07869). Nature of the assay: qHTS assay for small molecule agonists of the peroxisome proliferator-activated receptor alpha (PPARalpha) signaling pathway (AID 651778). The settings on record: PathHunter PPARalpha complementation, chemiluminescence, 6 h; active compounds read high. The procedure, abridged:
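Enzyme-fragment complementation assay in which ligand-bound PPARalpha translocates and forms an active enzyme that generates chemiluminescence. Cells were plated overnight, exposed to compound for 6 hr at 37 C, and then given detection reagent for 60 min at room temperature.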

Assay [5] deals with Nuclear receptor ROR-gamma (Homo sapiens) (UniProt P51449). Put plainly: qHTS assay for small molecule antagonists of the retinoid-related orphan receptor gamma (ROR-gamma) signaling pathway (AID 651802). Further: series mostly up to about 92 µM; nearly all actives have a fitted effect of over 60% in size. An outline of the steps:
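CHO cells carrying TET-inducible ROR-gamma and an ROR response element–luciferase reporter were exposed to compound, then induced with doxycycline. After 16hr at 37C, luminescence was read; lower signal indicates antagonism.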

Assay [6] addresses Arylsulfatase A (Homo sapiens) (UniProt P15289). Put plainly: qHTS screen for enhancers of Arylsulfatase A (ASA1): LOPAC Validation Assay (AID 720538). The note with it: outcome: dose series up to 57.5 µM. An outline of the steps:
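First, ASA-I179S fibroblasts from an MLD patient adhered for 6 hrs. Next, compounds were added for 48h. Then pNCS substrate (0.5mM final) with lysis buffer reacted 14h at room temperature before NaOH stop and fluorescence measurement.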

Assay [7] in a line: qHTS for compounds that reverse cellular toxicity of Amyloid beta (A-beta) peptide in yeast: LOPAC Validation Assay (AID 720559). An outline of the steps: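 Activity is expressed relative to DMSO and an equimolar ferric chloride/clioquinol mix. Compounds were pinned into medium with A-beta-expressing yeast, grown 48 hr at 30 C, then read by absorbance at 600 nm.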
Assay [8] in a line: qHTS for Activators of Parkin Expression: LOPAC Validation Assay (NLuc Reporter) (AID 720572). An outline of the steps: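 Neuronal cells with a Parkin promoter-driven FLuc/NLuc coincidence reporter were treated 24 h at 37 C in 7-point dose response (LOPAC). NLuc luminescence read after FLuc; signals normalized to DMSO and positive control (100%).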
A short description of assay [9]: qHTS for Activators of Parkin Expression: LOPAC Validation Assay (FLuc Reporter) (AID 720573). An outline of the steps:
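A neuronal cell line harbouring FLuc and NLuc reporters behind the Parkin promoter was exposed to compounds for 24 h. Firefly luciferase signal, measured after 10 min with detection reagent, was scaled to DMSO and positive-control wells.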

Assay [10] in a line: qHTS assay for small molecule agonists of the antioxidant response element (ARE) signaling pathway measured by Nrf2-dependant transcriptional activity (AID 720636; active means well fitted curve in the direction sought with a large enough effect in the repeat runs; an effect the other way counts as inactive or inconclusive;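 further: HepG2 cells with an ARE-driven luciferase reporter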). An outline of the steps: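 First, ARE-luc HepG2 cells attached for 6 hr at 37 C in 1% dialyzed FBS medium. Next, compound or DMSO was added and incubated 16 hr. Finally, ONE-Glo reagent was added and luminescence measured after 30 min.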

Several values for one entry are separate records, joined by “and”; a condition that tells them apart may be missing. Equal values may be shown once. Unmarked numbers belong to inactive results. Inconclusive results are not listed. A call without a number means that no potency is given here. Activity calls are given as the source filed them. Unless noted, the call rests on the fitted dose curve; in most records, active means well fitted curve in the direction sought with a large enough effect; inconclusive means small, poorly fitted or top-dose-only effect, or another doubt; inactive means no such curve, though single readings can be large; an effect the other way counts as inactive or inconclusive.

Peroxisome proliferator-activated receptor alpha (Homo sapiens), sequence (Q07869 whole entry, looked up, the tested form may be a part): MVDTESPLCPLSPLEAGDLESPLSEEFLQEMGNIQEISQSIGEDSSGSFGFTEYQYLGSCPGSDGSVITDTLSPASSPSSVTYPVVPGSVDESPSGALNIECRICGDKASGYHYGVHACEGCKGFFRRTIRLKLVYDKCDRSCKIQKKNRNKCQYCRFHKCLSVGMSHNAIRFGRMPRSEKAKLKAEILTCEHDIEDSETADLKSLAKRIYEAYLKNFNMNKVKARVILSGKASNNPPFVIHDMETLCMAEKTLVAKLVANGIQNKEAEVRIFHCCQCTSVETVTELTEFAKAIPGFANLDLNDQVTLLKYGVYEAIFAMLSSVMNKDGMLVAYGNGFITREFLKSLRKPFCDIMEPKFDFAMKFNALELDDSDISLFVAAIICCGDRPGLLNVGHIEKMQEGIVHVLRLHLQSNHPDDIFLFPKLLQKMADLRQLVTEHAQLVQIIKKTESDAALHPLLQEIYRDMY
Tyrosine-protein kinase Yes (Homo sapiens), sequence (P07947 whole entry, looked up): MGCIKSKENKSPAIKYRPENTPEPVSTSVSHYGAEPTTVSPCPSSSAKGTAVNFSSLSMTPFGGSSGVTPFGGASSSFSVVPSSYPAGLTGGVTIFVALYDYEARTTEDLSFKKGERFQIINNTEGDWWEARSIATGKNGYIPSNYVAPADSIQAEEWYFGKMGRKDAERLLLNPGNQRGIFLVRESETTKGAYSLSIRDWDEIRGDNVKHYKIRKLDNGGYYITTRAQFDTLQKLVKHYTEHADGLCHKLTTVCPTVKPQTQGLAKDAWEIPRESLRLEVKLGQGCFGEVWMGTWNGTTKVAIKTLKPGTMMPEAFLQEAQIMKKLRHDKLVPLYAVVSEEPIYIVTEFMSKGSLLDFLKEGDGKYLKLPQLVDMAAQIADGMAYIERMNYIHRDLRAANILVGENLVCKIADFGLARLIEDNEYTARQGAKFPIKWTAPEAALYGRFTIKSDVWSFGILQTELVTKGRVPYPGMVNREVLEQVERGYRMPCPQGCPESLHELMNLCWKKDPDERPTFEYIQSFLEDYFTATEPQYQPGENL
Arylsulfatase A (Homo sapiens), sequence (P15289 whole entry, looked up): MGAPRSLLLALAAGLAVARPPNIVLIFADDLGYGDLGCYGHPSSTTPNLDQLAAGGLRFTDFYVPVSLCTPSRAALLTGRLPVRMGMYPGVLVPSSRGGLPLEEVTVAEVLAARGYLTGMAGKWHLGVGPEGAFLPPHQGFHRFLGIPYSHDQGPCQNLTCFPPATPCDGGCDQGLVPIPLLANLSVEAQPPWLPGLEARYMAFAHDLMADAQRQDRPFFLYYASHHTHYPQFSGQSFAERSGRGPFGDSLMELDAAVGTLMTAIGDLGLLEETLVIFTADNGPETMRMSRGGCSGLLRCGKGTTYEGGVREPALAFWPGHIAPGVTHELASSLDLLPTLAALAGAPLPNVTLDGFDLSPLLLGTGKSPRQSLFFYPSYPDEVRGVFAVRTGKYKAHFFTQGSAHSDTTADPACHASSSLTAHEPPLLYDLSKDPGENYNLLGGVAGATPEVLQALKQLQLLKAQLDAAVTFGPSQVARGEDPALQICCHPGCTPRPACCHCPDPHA
Nuclear receptor ROR-gamma (Homo sapiens), sequence (P51449 whole entry, looked up): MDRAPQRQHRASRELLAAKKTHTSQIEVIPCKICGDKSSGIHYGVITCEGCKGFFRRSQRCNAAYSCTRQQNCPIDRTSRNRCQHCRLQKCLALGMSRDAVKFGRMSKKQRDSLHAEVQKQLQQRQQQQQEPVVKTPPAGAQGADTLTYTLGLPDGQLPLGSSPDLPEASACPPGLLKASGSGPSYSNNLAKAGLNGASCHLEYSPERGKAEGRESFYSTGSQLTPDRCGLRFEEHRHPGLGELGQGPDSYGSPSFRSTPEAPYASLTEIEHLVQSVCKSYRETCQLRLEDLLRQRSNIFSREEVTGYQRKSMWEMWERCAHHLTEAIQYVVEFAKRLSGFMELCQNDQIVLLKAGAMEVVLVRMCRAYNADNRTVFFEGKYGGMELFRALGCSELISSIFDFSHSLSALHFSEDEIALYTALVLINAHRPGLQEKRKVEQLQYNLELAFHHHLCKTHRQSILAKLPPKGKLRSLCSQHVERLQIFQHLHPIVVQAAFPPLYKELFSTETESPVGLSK

With `OC[C@H]1O[C@@H](n2cnc3c2NC=NC[C@@H]3O)C[C@H]1O`, in assay [1], the Potency was 21800 nM (active). Moreover, the outcome in [2] was inactive.

On to `CC(=O)N(C)C1(c2ccccc2)CCN(CCC[C@]2(c3ccc(Cl)c(Cl)c3)CCCN(C(=O)c3ccccc3)C2)CC1`, for which, in [1], the Potency entry is “inactive”. Also, the result in assay [2] was inactive.

For `O=C(CCCCCCC(=O)Nc1ccccc1)NO`, the Potency entry in assay [1] is “inactive”.

With `O=C(O)c1cc(-c2ccccc2)nc2ccccc12`, the activation in assay [3] is 4.06%. Further, the max response in assay [4] is -3.44%.

With `CC(=O)c1ccc(S(=O)(=O)NC(=O)NC2CCCCC2)cc1`, the activation in assay [3] is -0.49% and 0.0331%. Further, the max response in assay [4] is 9.98% and -1.51%. The Potency result in assay [5], in assay [8], in assay [9] and in [10] was “inactive” each time. In addition, the outcome in [6] and in assay [7] was inactive.

Turning to `CC(C)(C)C(=O)Oc1ccc2c(c1)nc(NC(=O)c1cccc([N+](=O)[O-])c1)n2CCCO`, the compound was classed as inactive in [2].

In the case of `O=c1cc(N2CCOCC2)oc2c(-c3cccc4c3sc3ccccc34)cccc12`, the Potency result in assay [1] is “inactive”. Moreover, the result in [2] was inactive.

As to `O=C(Nc1cc(Cl)cc2c1[nH]c1cnccc12)c1cccnc1`, in assay [1], the Potency result is “inactive”. For the same compound, the outcome in [2] was inactive.

In the case of `COc1cc2nc(-c3ccc(N4CCN(C)CC4)cc3)nc(NCCN3CCOCC3)c2cc1OC`, the Potency result in [1] was “inactive”. Besides, in assay [2], the outcome was inactive.

Turning to `COc1cc2ncnc(-n3nc(-c4ccccn4)nc3N)c2cc1OC`, in assay [1], the Potency was 2740 nM (active). For the same compound, the call in assay [2] was inactive.

Take `CC(C)(C(=O)NCC(F)(F)C(F)(F)F)C(=O)N[C@@H]1C(=O)Nc2ccccc2-c2ccccc21`: in assay [1], the Potency entry was “inactive”. Further, the compound was classed as inactive in assay [2].

In the case of `CC(C)[C@H](CO)Nc1nc(Nc2ccc(C(=O)O)c(Cl)c2)c2ncn(C(C)C)c2n1`, the Potency in [1] is 19.4 nM (active). Also, in assay [2], the result was inactive.

Turning to `CO[C@@H](C(=O)N1Cc2[nH]nc(NC(=O)c3ccc(N4CCN(C)CC4)cc3)c2C1)c1ccccc1`, in assay [2], the compound was classed as inactive.

In the case of `Cc1ccc(F)c(NC(=O)Nc2ccc(-c3cccc4[nH]nc(N)c34)cc2)c1`, the outcome in assay [2] was inactive.

In the case of `CC(C)(C)COc1ccc(-n2cc(C(=O)O)cn2)cc1C#N`, the Potency result in assay [1] was “inactive”. The compound was called inactive in assay [2].

For `O=C1C(Cl)=C(NCCN2CCOCC2)C(=O)c2ncccc21`, in assay [1], the Potency was 6880 nM (active). Also, the outcome in assay [2] was inactive.

In the case of `O=C(Nc1ccccc1-c1cn2c(CN3CCNCC3)csc2n1)c1cnc2ccccc2n1`, the Potency result in assay [1] is “inactive”. Further, in assay [2], the compound was classed as inactive.

Consider `O=C(O)c1ccc(-c2cc3cccnc3c(-c3ccc4nonc4c3)n2)cc1`, for which, in assay [1], the Potency entry was “inactive”. Besides, in [2], the compound was called inactive.

Regarding `COc1cccc2c1CCCC2CCCN1CCN(C2CCCCC2)CC1` (stereo not given), the Potency entry in [1] is “inactive”. The call in assay [2] was inactive.

For `CO[C@H]1C[C@@H]2CC[C@@H](C)[C@@](O)(O2)C(=O)C(=O)N2CCCC[C@@H]2C(=O)O[C@H]([C@H](C)C[C@@H]2CC[C@H](OCCO)[C@H](OC)C2)CC(=O)[C@H](C)C=C(C)[C@@H](O)[C@@H](OC)C(=O)[C@H](C)C[C@H](C)C=CC=CC=C1C`, in assay [1], the Potency entry was “inactive”. For the same compound, the call in [2] was inactive.

On to `CN(C)Cc1ccc(-c2nc3cccc4c3n2CCNC4=O)cc1`, for which the Potency in assay [1] is 13700 nM (active). The result in assay [2] was inactive.

On to `O=c1cc(CN2CCOCC2)occ1OCCCCCSc1ccnc2cc(C(F)(F)F)ccc12`, for which the Potency entry in [1] is “inactive”. Also, in [2], the result was inactive.

As to `CCOc1ccc(Nc2nc(-c3c(C)nc4ccccn34)cs2)cc1`, in assay [1], the Potency result is “inactive”. The call in assay [2] was inactive.

In the case of `c1ccc2c(-c3cnn4cc(-c5ccc(N6CCNCC6)cc5)cnc34)ccnc2c1`, the Potency in [1] was 137 nM (active). Also, in assay [2], the outcome was inactive.

Regarding `CS(=O)c1ccc(-c2nc(-c3ccc(F)cc3)c(-c3ccncc3)[nH]2)cc1` (stereo not given), in assay [2], the result was inactive.

Consider `CO[C@H]1C=CC=C(C)C(=O)NC2=CC(=O)C(NCCN(C)C)=C(C[C@@H](C)C[C@H](OC)[C@@H](O)[C@@H](C)C=C(C)[C@@H]1OC(N)=O)C2=O`, for which the Potency entry in assay [1] is “inactive”. Besides, the outcome in assay [2] was inactive.

As to `O=C(N[C@@H](c1ccccc1)[C@@H]1CCCCN1)c1cccc(C(F)(F)F)c1Cl`, the Potency result in assay [1] was “inactive”. Also, the result in [2] was inactive.

On to `Cc1nc(N)sc1-c1ccnc(Nc2ccc(N3CCOCC3)cc2)n1`, for which the Potency in [1] is 308 nM (active). Besides, the compound was called inactive in assay [2].

Turning to `O=C(O)CCC1CCC(c2cc(F)ccc2F)(S(=O)(=O)c2ccc(Cl)cc2)CC1` (stereo not given), the Potency result in assay [1] was “inactive”. The call in assay [2] was inactive.

Regarding `COc1cc(Nc2ncc(F)c(Nc3ccc4c(n3)NC(=O)C(C)(C)O4)n2)cc(OC)c1OC`, in [2], the compound was classed as inactive.

Consider `CC(=O)Nc1ccc([C@H](C)C(=O)Nc2ncc(C(C)C)s2)cc1`, for which, in assay [2], the compound was called inactive.

On to `CCOC(CN1C(=O)[C@](CC(=O)Nc2ccc(C)cc2)(NC(=O)Nc2ccc(C)cc2)c2ccccc21)OCC`, for which, in assay [1], the Potency entry was “inactive”. In addition, the compound was called inactive in [2].

For the compound `CC(C)(C)c1ccc(C(O)CCCN2CCC(C(O)(c3ccccc3)c3ccccc3)CC2)cc1` (stereo not given), the result in assay [6] and in assay [7] was inactive. In addition, the Potency result in assay [8] and in assay [9] was “inactive” each time.

In the case of `C[N+](C)(C)CCCCCC[N+](C)(C)C`, the result in [6] and in assay [7] was inactive. The Potency entry in assay [8] and in [9] was “inactive” each time.

Take `O=C1NCC2(CCN(CCc3ccccc3)CC2)O1`: the outcome in assay [6] and in [7] was inactive. Moreover, the Potency entry in assay [8] and in [9] was “inactive” in each case.
